Measured values from PubChem BioAssay (NCATS).
Inconclusive results are not listed. The source made the active and inactive calls. Unless noted, calls come from the whole dose curve; as a rule, active = well fitted curve in either direction with a large enough effect (not every such curve was filed as active); inconclusive = small, poorly fitted or top-dose-only effect, or another doubt; inactive = flat fitted curve, though single readings scatter.

What was measured:
[1] = target: Lysosomal acid glucosylceramidase (Homo sapiens) (UniProt P04062); experiment: Glucocerebrosidase-p2 (AID 348; in the data active = potency below about 10 µM; note: potency is the fitted concentration of half-maximal effect); conditions: purified GBA, blue fluorogenic substrate, 40 min
Chain of Lysosomal acid glucosylceramidase (Homo sapiens) (P04062 whole entry, looked up): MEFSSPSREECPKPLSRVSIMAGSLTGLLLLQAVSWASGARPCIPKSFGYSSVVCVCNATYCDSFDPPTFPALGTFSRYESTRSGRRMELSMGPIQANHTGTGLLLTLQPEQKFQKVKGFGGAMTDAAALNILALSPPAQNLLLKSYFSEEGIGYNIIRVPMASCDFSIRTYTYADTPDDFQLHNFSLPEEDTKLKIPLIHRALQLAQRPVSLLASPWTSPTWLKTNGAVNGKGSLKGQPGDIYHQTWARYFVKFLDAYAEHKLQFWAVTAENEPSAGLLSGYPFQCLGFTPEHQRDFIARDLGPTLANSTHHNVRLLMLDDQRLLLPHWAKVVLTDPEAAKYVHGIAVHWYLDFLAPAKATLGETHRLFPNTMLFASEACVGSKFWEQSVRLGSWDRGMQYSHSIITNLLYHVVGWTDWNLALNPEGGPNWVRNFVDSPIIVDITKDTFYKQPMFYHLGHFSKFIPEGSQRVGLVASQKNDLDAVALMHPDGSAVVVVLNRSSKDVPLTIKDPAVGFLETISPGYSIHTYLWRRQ
Summary of the method: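 Normal human glucocerebrosidase (0.2 nM) with blue fluorogenic substrate (80 uM final) in citrate/phosphate pH 5.9 with 10mM sodium taurocholate, 0.01% tween-20; 40 min RT, NaOH/glycine stop; fluorescence Ex 365/Em 440; AC50 from a titration from 0.6 nM upwards.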

[2] = AP1 Signaling Pathway (AID 357); conditions: ME-180 AP-1-bla reporter, EGF-induced, beta-lactamase ratio, 5 h; at 7.69 µM (top of the series) unless noted;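 note: ME-180 reporter cells stimulated with EGF at its EC50 level; % is set by controls: 0 for no effect and ±100 for the full control effect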
Summary of the method: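 Beta-lactamase reporter under AP-1 response element, ME-180 background. Stimulus: EC50 EGF. Compound exposure 5 h, 37 °C. Detection: CCF4, 2.5 h RT, 460/530 nm. Values: AC50 from titration.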

[3] = NFAT Signaling Pathway (AID 444); conditions: Jurkat NFAT-bla M1, carbachol, beta-lactamase ratio, 5 h; at 7.69 µM (top of the series) unless noted;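 note: carbachol stimulus at about its EC50 of 1 µM final; % is set by controls: 0 for no effect and ±100 for the full control effect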
Summary of the method: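 Jurkat cells carrying an NFAT-driven β-lactamase reporter and co-transfected muscarinic M1 receptor were treated with compound plus carbachol (1 uM final, an EC50 level) for 5 h at 37 °C. CCF4 loading followed for 1 h at RT; 460/530 nm ratio gave %activity.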

[4] = Stat Signaling Pathway (AID 446); conditions: ME-180 (cervical carcinoma) SIE beta-lactamase reporter, IL-6 stimulated, 5 h; at 7.69 µM (top of the series) unless noted;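 note: ME-180 cervical cancer cells given 40 pM IL-6 alongside compound; SIE-controlled beta-lactamase reporter measured as 460/530 nm FRET emission ratio; % is set by controls: 0 for no effect and ±100 for the full control effect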
Summary of the method: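 Compound effects on IL-6-induced STAT reporter activity were measured in ME-180 cells. After overnight culture, cells were co-treated with 40 pM IL-6 for 5 hrs before beta-lactamase substrate loading at room temperature.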

[5] = target: Glucocorticoid receptor (Homo sapiens) (UniProt P04150); experiment: GR-GFP Redistribution (AID 450;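 active = compounds whose dose series gives a full or clear partial fitted curve of increased nuclear translocation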; note: potency is the fitted concentration of half-maximal effect); conditions: U2OS GR-GFP nuclear translocation, laser cytometry, 2 h
Chain of Glucocorticoid receptor (Homo sapiens) (P04150 whole entry, looked up, the tested form may be a part): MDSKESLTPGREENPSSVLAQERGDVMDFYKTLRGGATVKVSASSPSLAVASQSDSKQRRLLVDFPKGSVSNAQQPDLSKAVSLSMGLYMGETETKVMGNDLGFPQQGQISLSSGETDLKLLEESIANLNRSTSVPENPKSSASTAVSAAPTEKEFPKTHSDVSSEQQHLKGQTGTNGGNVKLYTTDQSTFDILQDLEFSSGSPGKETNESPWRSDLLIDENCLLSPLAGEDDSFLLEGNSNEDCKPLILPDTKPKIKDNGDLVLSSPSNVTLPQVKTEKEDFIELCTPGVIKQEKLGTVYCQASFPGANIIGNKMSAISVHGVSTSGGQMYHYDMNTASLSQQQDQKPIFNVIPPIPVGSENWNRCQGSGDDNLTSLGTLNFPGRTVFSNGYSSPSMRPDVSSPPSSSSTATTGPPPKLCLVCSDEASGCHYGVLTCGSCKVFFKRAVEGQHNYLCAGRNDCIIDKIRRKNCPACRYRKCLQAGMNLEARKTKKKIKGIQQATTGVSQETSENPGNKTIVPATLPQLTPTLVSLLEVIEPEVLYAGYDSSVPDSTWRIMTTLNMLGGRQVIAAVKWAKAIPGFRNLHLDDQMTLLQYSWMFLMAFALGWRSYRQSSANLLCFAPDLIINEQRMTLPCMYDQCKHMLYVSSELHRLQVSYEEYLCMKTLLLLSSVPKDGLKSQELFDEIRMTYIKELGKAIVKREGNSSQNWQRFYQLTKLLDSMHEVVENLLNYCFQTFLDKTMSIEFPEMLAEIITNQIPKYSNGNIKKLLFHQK

[6] = target: Glucocorticoid receptor (Homo sapiens) (UniProt P04150); experiment: GR-EFC Redistribution (AID 451; calls by dose curve; note: potency is the fitted concentration of half-maximal effect); conditions: CHO-K1 GR-EFC translocation, beta-gal luminescence, 2 h
Summary of the method: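 CHO-K1 cells stably expressing nuclear-localized β-gal enzyme acceptor and GR fused C-terminally to the enzyme donor fragment; ligand-driven nuclear translocation restores β-gal by complementation. Compounds titrated up to 46 uM final, 2 h at 37 °C; luminescence read.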

[7] = target: Mitogen-activated protein kinase 10 (Mus musculus) (UniProt Q61831); experiment: JNK3 AlphaScreen Assay (AID 530); conditions: JNK3 lysate, c-Jun phosphorylation; series mostly up to 11.4 µM;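 note: kinase came from lysate of stimulated human HepG2 cells; signal reports phosphorylation of biotinylated GST-cJun 1-79 at Ser73 with 10 µM ATP; % is set by controls: 0 for no effect and ±100 for the full control effect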
Summary of the method: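 Phosphorylation of biotinylated GST-cJun(1-79) at Ser73 is measured by AlphaScreen proximity luminescence. Enzyme is JNK3 in HepG2 lysates activated with interleukin-1beta and tumor necrosis factor alpha; ATP is 10 uM final.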

[8] = target: 3',5'-cyclic-AMP phosphodiesterase 4B (Homo sapiens) (UniProt Q07343); experiment: qHTS Assay for Inhibitors of PDE-IV (AID 607; active = well fitted activation curve with a large enough effect in the main read-out, with a control signal flat, not every such curve was filed as active; note: % of control where 0% means no effect); conditions: HEK293 ACTOne CNG channel cells, membrane potential fluorescence; series mostly up to 22.9 µM
Chain of 3',5'-cyclic-AMP phosphodiesterase 4B (Homo sapiens) (Q07343 whole entry, looked up): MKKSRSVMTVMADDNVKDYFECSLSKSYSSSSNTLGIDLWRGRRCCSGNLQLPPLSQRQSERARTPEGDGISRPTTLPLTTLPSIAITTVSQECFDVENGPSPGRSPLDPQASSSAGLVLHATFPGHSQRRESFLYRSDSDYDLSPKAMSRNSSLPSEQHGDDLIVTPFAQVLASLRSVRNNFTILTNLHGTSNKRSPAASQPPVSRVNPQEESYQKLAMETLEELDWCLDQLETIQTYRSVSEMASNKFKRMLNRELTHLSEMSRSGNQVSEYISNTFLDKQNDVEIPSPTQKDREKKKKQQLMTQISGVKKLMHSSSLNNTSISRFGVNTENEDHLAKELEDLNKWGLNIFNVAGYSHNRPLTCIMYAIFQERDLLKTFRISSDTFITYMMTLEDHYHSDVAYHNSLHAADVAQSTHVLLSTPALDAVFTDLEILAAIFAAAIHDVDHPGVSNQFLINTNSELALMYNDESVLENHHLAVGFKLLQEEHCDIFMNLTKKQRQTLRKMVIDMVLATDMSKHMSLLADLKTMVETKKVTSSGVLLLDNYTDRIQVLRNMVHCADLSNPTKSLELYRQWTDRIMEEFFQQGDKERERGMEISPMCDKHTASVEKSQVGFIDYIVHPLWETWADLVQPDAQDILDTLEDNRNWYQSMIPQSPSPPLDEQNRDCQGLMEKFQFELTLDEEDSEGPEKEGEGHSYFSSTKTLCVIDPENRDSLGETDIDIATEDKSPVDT
Summary of the method: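 ACTOne HEK293 cells carry a modified cAMP-gated CNG channel and express endogenous PDE4; plated 1000 cells/well, compounds up to 22.9 uM final. Membrane-potential dye fluorescence (ex 535/em 590) was read; parental cells received 10 uM forskolin + 100 uM RO 20-1724.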

O=C(O)CSc1ccc(N=C=S)cc1
inactive: Potency [1] > 11.4 µM | activity change, negative = inhibition [2] 7.13% | activity change, negative = inhibition [3] 27.9% | activity, negative = inhibition [4] 5.22% | Potency [5] > 46 µM | Potency [6] > 9.22 µM | Potency [7] | Potency [8]

Cc1nc2sc3c(c2c(=O)[nH]1)CCCC3
inactive: Potency [1] > 11.4 µM | activity change, negative = inhibition [2] 10.8% | activity change, negative = inhibition [3] -6.08% | activity, negative = inhibition [4] 6.96% | Potency [5] > 46 µM | Potency [6] > 9.22 µM | Potency [7] | Potency [8]

Cn1c(=O)c2c(ncn2CCSS(=O)(=O)O)n(C)c1=O
inactive: Potency [1] > 11.4 µM | activity change, negative = inhibition [2] -0.109% | activity change, negative = inhibition [3] 18.1% | activity, negative = inhibition [4] -2.16% | Potency [5] > 46 µM | Potency [6] > 9.22 µM | Potency [7] | Potency [8]

N=C(CC(=O)Nc1ccccn1)c1ccccc1
inactive: Potency [1] > 11.4 µM | activity change, negative = inhibition [2] 3.96% | activity change, negative = inhibition [3] 28.4% | activity, negative = inhibition [4] 5.02% | Potency [5] > 46 µM | Potency [6] > 9.22 µM | Potency [7] | Potency [8]

Nc1nc2c(c(=O)[nH]1)CN(CCCN1CCOCC1)CN2
inactive: Potency [1] > 11.4 µM | activity change, negative = inhibition [2] 1.77% | activity change, negative = inhibition [3] 5.13% | activity, negative = inhibition [4] 12.2% | Potency [5] > 46 µM | Potency [6] > 9.22 µM | Potency [7] | Potency [8]

C[C@H](CCC(=O)NN)[C@@H]1CC[C@@H]2[C@H]3CC[C@H]4C[C@@H](O)CC[C@@]4(C)[C@@H]3CC[C@]21C
inactive: Potency [1] > 11.4 µM | activity change, negative = inhibition [2] 12.8% | activity change, negative = inhibition [3] 17% | activity, negative = inhibition [4] -5.92% | Potency [5] > 46 µM | Potency [6] > 9.22 µM | Potency [7] | Potency [8]

CC(C)=N[C@H](C(=O)O)C(C)(C)S
inactive: Potency [1] > 11.4 µM | activity change, negative = inhibition [2] 10% | activity change, negative = inhibition [3] 3.46% | activity, negative = inhibition [4] 6.64% | Potency [5] > 46 µM | Potency [6] > 9.22 µM | Potency [7] | Potency [8]

CCOc1ccc(N=NS(=O)(=O)O)cc1
inactive: Potency [1] > 11.4 µM | activity change, negative = inhibition [2] 8.26% | activity change, negative = inhibition [3] -0.735% | activity, negative = inhibition [4] 8.88% | Potency [5] > 46 µM | Potency [6] > 9.22 µM | Potency [7] | Potency [8]

O=C(O)c1cncc(C(=O)O)c1
inactive: Potency [1] > 11.4 µM | activity change, negative = inhibition [2] 1.97% | activity change, negative = inhibition [3] 3.72% | activity, negative = inhibition [4] 6.17% | Potency [5] > 46 µM | Potency [6] > 9.22 µM | Potency [7] | Potency [8]

C[C@H](OP(=O)(O)O)[C@H](N)C(=O)O
inactive: Potency [1] > 11.4 µM | activity change, negative = inhibition [2] 0.907% | activity change, negative = inhibition [3] 13.7% | activity, negative = inhibition [4] -1.55% | Potency [5] > 46 µM | Potency [6] > 9.22 µM | Potency [7] | Potency [8]

NC(=S)N/N=C\c1c[nH]c2ccccc12
inactive: Potency [1] > 11.4 µM | activity change, negative = inhibition [2] 2.82% | activity change, negative = inhibition [3] -6% | activity, negative = inhibition [4] 13.8% | Potency [5] > 46 µM | Potency [6] > 9.22 µM | Potency [7] | Potency [8]

C=CCSc1nc2c(N)ncnc2n1[C@@H]1O[C@H](CO)[C@@H](O)[C@@H]1O
inactive: Potency [1] > 11.4 µM | activity change, negative = inhibition [2] 4.59% | activity change, negative = inhibition [3] 2.7% | activity, negative = inhibition [4] -1.09% | Potency [5] > 46 µM | Potency [6] > 9.22 µM | Potency [7] | Potency [8]

COC(=O)c1cc(=O)[nH]c(=O)[nH]1
inactive: Potency [1] > 11.4 µM | activity change, negative = inhibition [2] 9.08% | activity change, negative = inhibition [3] 1.11% | activity, negative = inhibition [4] -3.43% | Potency [5] > 46 µM | Potency [6] > 9.22 µM | Potency [7] | Potency [8]

C[C@H](NCCN(C)C)[C@@H]1CCC2C3CCc4cc(O)ccc4[C@H]3CCC21C (stereo partly specified)
inactive: Potency [1] > 11.4 µM | activity change, negative = inhibition [2] 3.21% | activity change, negative = inhibition [3] -1% | activity, negative = inhibition [4] -5.94% | Potency [5] > 46 µM | Potency [6] > 9.22 µM | Potency [7] | Potency [8]

CC(C)=CCNc1ncnc2nc[nH]c12
inactive: Potency [1] > 11.4 µM | activity change, negative = inhibition [2] 3.85% | activity change, negative = inhibition [3] 6.81% | activity, negative = inhibition [4] 5.75% | Potency [5] > 46 µM | Potency [6] > 9.22 µM | Potency [7] | Potency [8]

O=C1c2ccccc2C(=O)c2c(Nc3ccc4c5c(cccc35)C(=O)c3ccccc3-4)cccc21
inactive: Potency [1] > 11.4 µM | activity change, negative = inhibition [2] -3.08% | activity change, negative = inhibition [3] 6.45% | activity, negative = inhibition [4] 0.0671% | Potency [5] > 46 µM | Potency [6] > 9.22 µM | Potency [7] | Potency [8]

CC(=O)Nc1ccccc1C=C1c2ccccc2-c2ccccc21
inactive: Potency [1] > 11.4 µM | activity change, negative = inhibition [2] -4.76% | activity change, negative = inhibition [3] 18% | activity, negative = inhibition [4] -16.5% | Potency [5] > 46 µM | Potency [6] > 9.22 µM | Potency [7] | Potency [8]
